Screening results from PubChem.
Compounds with a hit are over-represented: about 18% of the library has one in this group of screens.
TDP1 inh – blocks human tyrosyl-DNA phosphodiesterase 1; Potency, µM (top dose mostly 130 µM), without a hit: at the highest dose activity change, negative = inhibition, most hits filed as inhibitors; 350,000 compounds, 0.28% hits; AID 485290; Q9NUW8; recombinant TDP1, AlphaScreen DNA substrate cleavage; note: potency is the fitted concentration of half-maximal effect; % is set by controls: 0 for no effect and ±100 for the full control effect; nearly all actives have a fitted effect of over 40% in size
Target sequence (Q9NUW8 whole entry, looked up): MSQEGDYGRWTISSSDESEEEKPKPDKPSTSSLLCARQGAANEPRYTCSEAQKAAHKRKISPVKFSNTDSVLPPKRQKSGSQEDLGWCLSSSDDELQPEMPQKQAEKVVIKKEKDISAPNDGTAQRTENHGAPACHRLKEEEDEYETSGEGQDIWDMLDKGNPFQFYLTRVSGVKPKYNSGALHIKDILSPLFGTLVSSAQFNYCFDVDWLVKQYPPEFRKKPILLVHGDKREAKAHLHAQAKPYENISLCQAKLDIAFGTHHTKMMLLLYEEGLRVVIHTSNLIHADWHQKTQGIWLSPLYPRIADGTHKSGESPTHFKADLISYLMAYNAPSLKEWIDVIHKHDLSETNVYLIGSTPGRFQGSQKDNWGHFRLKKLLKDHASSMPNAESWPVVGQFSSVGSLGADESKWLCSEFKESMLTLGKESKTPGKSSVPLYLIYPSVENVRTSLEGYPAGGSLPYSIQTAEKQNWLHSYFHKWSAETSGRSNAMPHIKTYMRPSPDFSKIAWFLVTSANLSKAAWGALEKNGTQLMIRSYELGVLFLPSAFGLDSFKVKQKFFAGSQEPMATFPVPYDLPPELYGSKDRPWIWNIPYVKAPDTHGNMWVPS
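E. coli-derived human Tdp1, 1 nM final. Cpd preinc 15 min RT; substrate 15 nM final, 5 min RT; AS bead mix 10 ug/ml final, 10 min RT. Signal loss = tyrosine-FITC cleavage. No-enzyme wells = max signal.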
TGFb inhibitor – TGF-b pathway inhibition; Potency, µM (series often up to 46.1 µM), for the others: top-dose activity, negative = inhibition, actives largely listed as inhibitors; HepG2 CAGA-GFP TGF-b/SMAD3 reporter, GFP fluorescence, 18 h; TGF-beta stimulated, 500 pg/mL final; AID 588855; 410,000 compounds, 1.2% hits; note: potency is the fitted concentration of half-maximal effect; % is set by controls: 0 for no effect and ±100 for the full control effect; nearly all actives have a fitted effect of over 65% in size
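Inhibition of TGF-beta-driven CAGA-GFP reporter expression in HEPG2 cells is measured by cellular GFP fluorescence after 18 h stimulation with 500 pg/mL recombinant TGF-beta in 1% FBS medium at 37 degrees C.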
DT40 TDP1 CPT – growth inhibition of DT40 Tdp1-/-;hTDP1 cells with camptothecin (screen for TDP1 inhibitors); AID 686979; 420,000 compounds, 12% hits; chicken DT40 Tdp1-/-;hTDP1 cells + 20 nM CPT, ATP luminescence, 48 h; Potency, µM (titrated, usually from 46.2 µM), without a hit: top-dose activity change, negative = growth inhibition, most hits filed as inhibitors; note: potency is the fitted concentration of half-maximal effect; % is set by controls: 0 for no effect and ±100 for the full control effect; nearly all actives have a fitted effect of over 55% in size
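Chicken DT40 Tdp1-/- cells complemented with human TDP1, 400 cells/well, exposed to compounds plus 20 nM camptothecin for at least 48 h at 37 C; viability read as ATP content by CellTiter-Glo luminescence.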
HepG2 viability – counter-screen for TGF-b inhibitors: cytotoxicity in HepG2 cells; HepG2 CAGA-GFP viability, ATP luminescence, 18 h; Potency, µM (doses to about 46.1 µM), for inactives: at the top dose activity change, negative = cytotoxicity, most hits filed as cytotoxic; 410,000 compounds, 0.76% hits; note: potency is the fitted concentration of half-maximal effect
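HepG2 CAGA-GFP cells (1000/well, DMEM with 1% FBS) received compound, then TGF-beta at 500 pg/mL final, and were incubated 18 hours at 37 degrees C. Viability was read by CellTiter-Glo luminescence. Media-only wells were set as complete cell-killing and DMSO as no toxicity.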
DT40 TDP1 no CPT – qHTS for Inhibitors of human tyrosyl-DNA phosphodiesterase 1 (TDP1): qHTS in cells in absence of CPT; DT40 Tdp1-/- hTDP1 cells, no CPT, ATP luminescence, 48 h; Potency, µM (top dose mostly 46.2 µM), inactives show top-dose activity change, negative = growth inhibition, most hits filed as inhibitors; 420,000 compounds, 15% hits; note: potency is the fitted concentration of half-maximal effect; % is set by controls: 0 for no effect and ±100 for the full control effect; nearly all actives have a fitted effect of over 55% in size
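DT40 Tdp1-/-;hTDP1 cells, no CPT (DMSO vehicle only), 400 cells/well; compounds pin-transferred; ≥48 hr, 37 °C; CellTiter-Glo 30 min RT dark, luminescence read.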
IL1B secr inh – blocks inflammasome-driven IL-1 beta release; 360,000 compounds, 4.7% hits; THP-1 LPS/ATP IL-1B secretion, AlphaLISA, 16 h; stronger effect = lower value; activity change, % at 57.5 µM; AID 743279; in the data active = activity change below about -50%; inconclusive = mostly about -30% to -49%; note: % is set by controls: 0 for no effect and ±100 for the full control effect
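THP-1 cells pretreated 1 hr with compounds (up to 57.5 uM final), then stimulated with LPS (250 ng/mL final) plus ATP (1.25 mM final); secreted IL-1B measured by AlphaLISA after 16 hr, decreased signal indicating inhibition.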
An asterisk follows results filed as active; ? = inconclusive; / = not tested or not shown; [ ] = remark or other dose. Unless noted, calls come from the whole dose curve; as a rule, active = well fitted curve in the direction sought with a large enough effect; inconclusive = small, poorly fitted or top-dose-only effect, or another doubt; inactive = no such curve, though single readings can be large; an effect the other way counts as inactive or inconclusive.

SMILES | TDP1 inh | TGFb inhibitor | DT40 TDP1 CPT | HepG2 viability | DT40 TDP1 no CPT | IL1B secr inh
O=C1CC2(CCCC2)CC(=O)N1CCNC[C@H]1COc2ccccc2O1 | 12%[56.1 µM] | / | 3% | / | -23% | /
COC(=O)c1cc(NC(=O)CN(c2cccc(OC)c2)S(=O)(=O)c2ccccc2)ccc1Cl | 3% | ? | ? | -26% | 16µM* | 10
CC(C)(C)c1nc(NCCO)c2nnn(Cc3ccccc3)c2n1 | / | -20% | ? | -24% | ? | 38
COc1ccc(C(=O)N(CCc2ccccc2)Cc2ccccc2)c(OC)n1 | / | ? | ? | -12% | ? | -64*
O=C(CC(CC(=O)c1ccccc1)C(=O)O)c1ccccc1 | -1% | -7% | -6% | 2% | -13% | 5
COc1ccc(-n2c(SCC(=O)NCC3CCCO3)nc3n[nH]c(C)c3c2=N)cc1 (stereo unspecified) | -3% | 2% | ? | -19% | 18µM* | -56*
Cc1cc(OCC(=O)Nc2ccccn2)c2c(C)cc(=O)oc2c1 | -13% | -2% | -25% | -9% | ? | -54*
CN(C)S(=O)(=O)c1cccc(C(=O)Nc2ccc(N3CCOCC3)cc2)c1 | / | -12% | -25% | -4% | -16% | 24
Cc1ccccc1CN1C(=O)C(O)(CC(=O)c2cccc(Br)c2)c2ccccc21 (stereo unspecified) | 1%[12.3 µM] | 13µM* | -81% | 13µM* | 5.2µM* | /
CN(C)c1ccc(CC(=O)N2CCCC(c3cc(C(=O)Nc4ccc(F)c(Cl)c4)no3)C2)cc1 (stereo unspecified) | / | ? | 16µM* | -23% | 23µM* | -1
CCCCCCN1C[C@@H](O)[C@H](n2cc(C3CC3)nn2)C[C@@H]1c1ccccc1 | / | ? | 18µM* | -46% | 16µM* | -12
CC(=O)NCCNc1ncnc2ccc(-c3cccc(NS(C)(=O)=O)c3)cc12 | / | / | ? | / | -4% | /
Cc1c(-c2ccccc2)sc2nc[nH]c(=S)c12 | 8% | 7% | ? | -17% | ? | 1
COc1ccc(-c2noc(C3CCCN(C(=O)Nc4ccccc4F)C3)n2)cc1 (stereo unspecified) | 6% | -23% | ? | -3% | 23µM* | 1
O=C(/C=C/[C@H]1O[C@@H](n2cnc3c(NC(=O)c4ccccc4)ncnc32)[C@H](O)[C@@H]1O)NCc1ccco1 | / | -11% | -3% | -15% | -6% | -21
CC(C)CC1C(=O)N(Cc2cn(CC3CCCCC3)nn2)CCS(=O)(=O)N1Cc1ccc(-c2cccc(CO)c2)cc1 (stereo unspecified) | / | ? | 21µM* | -16% | 23µM* | -27
CCOC(=O)C1=C[C@@H](CC)N(S(=O)(=O)c2ccc([N+](=O)[O-])cc2)[C@H]1c1ccccc1 | / | ? | 21µM* | 8% | ? | 22
O=C1CCN(Cc2cccn2-c2ccccn2)CCN1Cc1ccccc1C(F)(F)F | / | / | -5%[9.04 µM] | / | -14% | /
COC(=O)c1cc(-c2ccc(OC)cc2)n[nH]1 | 0% | 1% | 13% | -1% | -1% | 6
COc1ccc(OC)c(/C=C/c2ccccc2)c1 | / | 3% | -25% | 1% | -1% | /
CC[C@]12c3[nH]c4ccccc4c3CCN1C(=O)C(CC(=O)NCCCn1ccnc1)C[C@@H]2C(=O)N1CCN(C(=O)C2CC2)CC1 (stereo partly specified) | 0% | -6% | 4% | -20% | 3% | 23
NC(=O)c1ccc(Cn2c(C(=O)c3cc(Cl)c(N)c(Cl)c3)c3ccccc3[n+]2[O-])cc1 | / | -19% | ? | -19% | ? | 29
CCN(CC)c1ccc(/C=C2\C(=O)N(c3nnc(C)c(=O)[nH]3)N=C2C)cc1 | 4% | ? | 13µM* | -55% | 18µM* | -98*
COCc1cc(C)n(CC(=O)Nc2cccc(C(C)=O)c2)c(=O)c1C#N | -3% | 9% | / | -3% | / | /
Cc1ccccc1OC(=O)CCC(=O)OCCCC(F)(F)C(F)(F)F | -6% | -1% | 3% | -6% | 0% | 20
Cc1c(NC(=O)c2ccc([N+](=O)[O-])o2)cccc1-c1nc2ncccc2o1 | / | ? | 18µM* | 25µM* | ? | -103*
COC(=O)c1ccc(Nc2cc(C)nc3ccccc23)cc1 | 4% | 19% | ? | 3% | 18µM* | -97*
